Shown are actives, neighbours in structure and some others; about 2.4% of the full set was active somewhere.
D2 ag-1 – activates the human D2 dopamine receptor | P14416 | HEK293 T-REx D2 cells, calcium flux agonist mode | activation, % at 2 µM | hit rate 0.53% among 340,000 | AID 485358;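 active means activation over 3 SD above normal in the single-dose calcium agonist read, cut at about 30% in these data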; further: 0% is about no effect
Target sequence (P14416 whole entry, looked up): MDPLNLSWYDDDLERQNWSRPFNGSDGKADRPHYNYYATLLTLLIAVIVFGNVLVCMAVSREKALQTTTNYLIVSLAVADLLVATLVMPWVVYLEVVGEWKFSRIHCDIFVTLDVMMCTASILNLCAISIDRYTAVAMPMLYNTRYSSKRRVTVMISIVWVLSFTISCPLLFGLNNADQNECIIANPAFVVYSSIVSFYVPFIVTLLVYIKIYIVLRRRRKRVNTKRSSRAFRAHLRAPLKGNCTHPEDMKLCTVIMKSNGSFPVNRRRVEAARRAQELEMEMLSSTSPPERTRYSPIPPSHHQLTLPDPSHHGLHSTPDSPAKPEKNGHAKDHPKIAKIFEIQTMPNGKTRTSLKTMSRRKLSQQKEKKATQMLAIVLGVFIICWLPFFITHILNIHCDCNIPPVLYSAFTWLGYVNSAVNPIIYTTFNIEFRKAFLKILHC
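Agonism is scored from calcium flux in a force-coupled, inducible HEK293 cell line expressing D2, read kinetically for 180 s after compound addition against dopamine controls.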
D2 PAM-1 – positive allosteric modulators of human D2 dopamine receptor; HEK293 T-REx D2, calcium flux, EC20 dopamine potentiation; potentiation, % at 10 µM; hit rate 0.34% among 340,000; AID 485347;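 active means potentiation over 3 SD above the plate norm, cut at about 30% in these data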; further: 0% is about no effect
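Tetracycline-induced HEK293 T-REx cells force-coupled to calcium signalling expressed D2; compounds were pin-added after a 10 s baseline, read kinetically 180 s, then an EC20 dopamine challenge followed with a further 180 s calcium read.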
D2 ag-2 – activates the human D2 dopamine receptor | P14416 | DiscoveRx PathHunter D2 beta-arrestin, luminescence, 90 min; 100% = 57 uM dopamine signal | activation, % (no concentration beside the values) | hit rate 0.084% among 360,000 | AID 624465; in the data active means activation above about 40%; inconclusive means between about 15% and that limit
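Agonist mode: compounds alone added to overnight-plated D2 PathHunter cells for 90 min at 37 C, with 57 uM final dopamine (EC100) defining full response. Beta-arrestin recruitment detected by chemiluminescent reagent, read after 1 h at ambient temperature.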
D2 antagonist – antagonizes the human D2 dopamine receptor | P14416 | inhibition, % at 10 µM | AID 485344 | HEK293 TREx D2 cells, calcium flux, dopamine EC80 | hit rate 2% among 340,000; in the data active means inhibition above about 30%; inactive means below that, where a call was filed; further: 0% is about no effect
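Measurement of antagonist activity uses fluorescent calcium dye in inducible HEK293 T-REx D2 cells: 10 s baseline, compound addition with 180 s read, EC80 dopamine addition with a further 180 s read.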
D2 PAM-2 – positive allosteric modulators of human D2 dopamine receptor; P14416; DiscoveRx D2 beta-arrestin cells, luminescence, 90 min; 100% = 57 uM dopamine signal; potentiation, % (no concentration beside the values); hit rate 0.23% among 360,000; in the data active means potentiation above about 50%; inconclusive means mostly about 30% to 49%
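D2 cells co-treated with compound plus 50 nM dopamine (EC20) for 90 min at 37 deg C to detect potentiation. Beta-arrestin recruitment was read as enzyme-fragment luminescence after 1 h at ambient temperature. Full response was set by 57 uM dopamine.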
An asterisk follows results filed as active; ? = inconclusive; · = not tested or not shown.

SMILES | D2 ag-1 | D2 PAM-1 | D2 ag-2 | D2 antagonist | D2 PAM-2
O=C(Nc1ccccc1)Nc1cccc2cccnc12 | -3.2 | 33.8* | -0.2 | -4.2 | -16.3
Cc1cc(-c2ccc(C)c(S(=O)(=O)Nc3ccccn3)c2)on1 | 0.1 | 0.8 | · | · | ·
CCNC(=O)CC1C(=O)N(c2ccc(F)cc2)C(=O)N1CCOC (stereo unspecified) | 0.7 | -5.7 | · | · | ·
N/C(=N\OC(=O)c1cccs1)c1ccccc1 | -0.3 | -2.1 | 10.6 | -8.1 | ?
CCC(=O)N1CCc2cc(S(=O)(=O)CCC(=O)NCCc3ccccc3)ccc21 | -1.9 | 4.7 | -1.5 | 1.3 | -13.7
Nc1ccc2c(c1)Cc1cc([N+](=O)[O-])ccc1-2 | 46.8* | -7.9 | -6.6 | 13.1 | -12.3
O=C(COC(=O)/C=C/c1cccc([N+](=O)[O-])c1)Nc1ccc(Cl)cn1 | 0.1 | 13.3 | -1.7 | 39.3* | -3.5
COc1cccc(CCNC(=O)c2ccc(Cn3c(SCc4ccccc4)nc4cccnc43)cc2)c1 | · | -7.2 | · | · | ·
COc1ccc(N2CCN(S(=O)(=O)c3ccc(F)c(C(=O)Nc4ccccc4Cl)c3)CC2)cc1 | -0.3 | -15.2 | · | · | ·
Cc1ccsc1C(=O)NNC(=O)c1csc(N2CCOCC2)n1 | 0.5 | -7.6 | -7.7 | 31.6* | -11.4
Cc1cccc(N2C(=O)c3cccc4c(N)ccc(c34)C2=O)c1 | 116.8* | 3.4 | 4.2 | 7.3 | 1.8
COc1ccc(NS(=O)(=O)c2cccc(NC(=O)NC3CCCCC3)c2)cc1 | 0.3 | -7.9 | -3.4 | -9.7 | -10.6
CN(C)c1ccc(O)c2c1CC1CC3C(N(C)C)C(=O)C(C(N)=O)=C(O)[C@@]3(O)C(=O)C1=C2O (stereo partly specified) | · | · | -2.9 | · | 0.5
COc1cccc(Nc2nc(=O)[nH]nc2C)c1 | -0.7 | · | -2.5 | 34.2* | -3.4
O=C(Nc1ccc(NC(=O)C2CC2)nc1)c1cccnc1 | 1.1 | 2.4 | -0.3 | 38.0* | -15.5
CC(C)(C)c1ccc(-c2noc(CCC(=O)Nc3cccnc3)n2)cc1 | 2.1 | -1.4 | 4.9 | 35.8* | -1.2
C=CCN(c1ccc(C(=O)Nc2cccc([N+](=O)[O-])c2)cc1)S(C)(=O)=O | 0.3 | -29.3 | 1.8 | 37.2* | -16.5
COc1ccccc1N1CCN(CCCNC(=O)C2CCCN(c3ncnc4c3nc3n4CCCCC3)C2)CC1 (stereo unspecified) | -0.2 | 4.6 | -5.3 | 76.1* | -16.9
COc1cc(/C=N/n2c(C3CCCCC3)n[nH]c2=S)ccc1O | 0.1 | -14.4 | 0.8 | 11.9 | -16.2
O=C(CN(Cc1cccs1)C(=O)CNS(=O)(=O)c1ccc(F)cc1)NCC1CCCO1 (stereo unspecified) | 0.0 | 2.8 | -6.7 | 0.4 | -18.6
CCSc1nc2ccccc2n1CCC(=O)O | -2.3 | -7.2 | -1.8 | 44.7* | 3.8
O=C(N/N=C/c1cccc(Oc2ccc([N+](=O)[O-])cc2[N+](=O)[O-])c1)c1cncc(Br)c1 | -1.0 | 22.9 | 7.2 | 4.9 | 85.0*
S=C(NCCc1ccccc1)Nc1ccccc1N1CCOCC1 | 0.6 | 0.6 | -5.0 | 44.7* | -7.0
N#Cc1sc2nc(-c3ccccc3)cc(-c3ccco3)c2c1N | 0.5 | 0.2 | -2.3 | 62.3* | -6.3
F[B-](F)(F)c1cncc2ccccc12 | · | · | -0.8 | · | ·
SMILES | D2 ag-1 | D2 PAM-1 | D2 ag-2 | D2 antagonist | D2 PAM-2
CCOc1ccccc1NC(=O)CSc1nnnn1-c1ccc(C(=O)OC)cc1 | -0.6 | 8.0 | -1.4 | 49.9* | -6.9
CCOC(=O)c1ccc(N2C(=O)Cc3cc(OCC)c(OCC)cc3C2c2ccccc2)cc1 (stereo unspecified) | -1.7 | 9.6 | · | · | ·
COc1cc(C2CC(=O)n3c(nc4ccccc43)S2)cc(OC)c1OC (stereo unspecified) | 0.2 | 30.2* | · | -2.2 | ·
CCCn1c(-c2cccc([N+](=O)[O-])c2)nc2c1c(=O)[nH]c(=O)n2Cc1ccccc1 | 2.4 | 9.9 | -4.0 | -4.9 | -1.5
CC(C)N(CCc1ccncc1)C(=S)Nc1ccc(F)c(Cl)c1 | -0.1 | -10.7 | 1.0 | 4.1 | -3.8
CCn1c2c(c(=O)n3ncc(C(=O)Nc4ccc(C(=O)OC)cc4)c13)CN(Cc1ccc(OC)cc1)CC2 | -0.5 | -0.4 | · | · | ·
COc1ccccc1/C=C/C(=O)NCC(=O)N/N=C/c1cc(Br)ccc1OC | 0.2 | -9.7 | -0.9 | 64.2* | -11.8
COc1ccc(CC(=O)NCC2CCCN(Cc3cccc(C(F)(F)F)c3)C2)cc1 (stereo unspecified) | 2.2 | 0.6 | -3.2 | -15.2 | -31.1
O=C(COC(=O)c1cccnc1Cl)c1cccc(Cl)c1 | 0.0 | -0.9 | -4.2 | 69.1* | -26.8
CN(C)S(=O)(=O)c1ccc(NC=C(C#N)C#N)cc1 | -0.4 | -14.5 | 0.3 | 2.4 | -4.0
Nc1cc2c(cc1[N+](=O)[O-])OCCO2 | 0.3 | -8.0 | -3.3 | 47.2* | -25.6
COc1ccc(C(=O)N/C(=C\c2ccc(Cl)cc2)C(=O)NCc2ccncc2)cc1 | · | · | -2.4 | · | -11.4
O=C(CCN1CCc2ccccc2C1)Nc1ccc2c(c1)OCO2 | 0.3 | -26.4 | -1.6 | 58.5* | -39.2
CCOc1ccc(NC(=O)Cn2nnc(C(=O)NCCc3ccc(OC)c(OC)c3)c2N)cc1 | -0.6 | 6.3 | -2.3 | 4.8 | 18.2
COc1cc(C(C)=O)ccc1OCC(O)CN1CCN(c2cc(C)cc(C)c2)CC1 (stereo unspecified) | 1.4 | -30.3 | 3.8 | 57.9* | -4.2
Cc1ccc(-n2nc(C)c3c(C)c(CCC(=O)NCc4ccc(Cl)cc4)c(C)nc32)cc1 | -0.4 | -5.3 | · | · | ·
CCC(=O)N1CCc2cc(S(=O)(=O)CCC(=O)NCCc3ccc(OC)c(OC)c3)ccc21 | -0.1 | 2.4 | -0.4 | 36.6* | -13.4
Cc1cc(NC(=O)CCC(=O)N(Cc2ccco2)C2(C(=O)NC3CCCC3)CCCCC2C)no1 (stereo unspecified) | 1.0 | 14.1 | 2.8 | 33.7* | -2.1
Cc1oc(-c2ccc(F)cc2F)nc1CN1CCN(C(=O)c2ccco2)CC1 | · | · | -0.3 | · | -11.1
O=C(Cc1cccs1)Nc1ccc(S(=O)(=O)N2CCCCC2)cc1 | -0.8 | 16.2 | -1.5 | -13.9 | 23.7
COc1ccccc1OCc1ccc(C(=O)NN)o1 | -1.0 | -19.3 | 3.8 | 76.5* | -16.0
COc1ccc(CC(=O)N/N=C/c2ccc(-c3ccc(F)cc3)o2)cc1OC | 39.7* | -16.7 | 1.2 | 3.6 | -8.3
CCOc1ccc(CC(=N)C2=C(O)CC(C)(C)CC2=O)cc1OCC | 1.0 | 2.6 | -3.6 | -16.0 | -5.0
COc1ccc(CCNC(=O)CCn2c(=O)c3ccccc3n(Cc3cc(C)ccc3C)c2=O)cc1OC | -0.1 | -1.2 | · | · | ·
COc1ccc(CCC(=O)NNC(=O)Nc2cc(Cl)ccc2C)cc1 | -0.5 | -1.2 | -7.8 | 33.0* | -12.5
CC12CCC(C(=O)N(CSC(=S)N/N=C\c3ccccc3)C1=O)C2(C)C (stereo unspecified) | -1.6 | 8.5 | -0.8 | 32.4* | -7.2
COc1ccc(S(=O)(=O)N(CC(=O)NCc2ccncc2)c2ccc(C)cc2)cc1Br | 0.5 | 0.6 | -0.8 | 33.3* | -4.1
CCOC(=O)CSc1nc2ccc(NC(=O)COc3ccccc3C)cc2s1 | -0.5 | 6.0 | · | · | ·
CCOc1ccccc1OCC(=O)Nc1ccc(N2CCOCC2)cc1N1CCOCC1 | 0.4 | -3.3 | -3.2 | -6.0 | -5.4

Compound activity: PubChem, National Center for Advancing Translational Sciences (NCATS)
